GLP-1R inv ag: GLP-1 receptor (human) inverse agonism; P43220; HEK293 GLP-1R CRE-luciferase, luminescence, 24 h; GLP-1R form is constitutively active; Potency, µM (highest dose often 38.3 µM), without a hit: at the top dose activity change, negative = inhibition, usual class: inhibitors; hit rate 1.6% among 410,000; also: % is scaled to controls: 0 for no effect and ±100 for the full control effect; nearly all actives have a fitted effect of over 55% in size
Target sequence (P43220 whole entry, looked up): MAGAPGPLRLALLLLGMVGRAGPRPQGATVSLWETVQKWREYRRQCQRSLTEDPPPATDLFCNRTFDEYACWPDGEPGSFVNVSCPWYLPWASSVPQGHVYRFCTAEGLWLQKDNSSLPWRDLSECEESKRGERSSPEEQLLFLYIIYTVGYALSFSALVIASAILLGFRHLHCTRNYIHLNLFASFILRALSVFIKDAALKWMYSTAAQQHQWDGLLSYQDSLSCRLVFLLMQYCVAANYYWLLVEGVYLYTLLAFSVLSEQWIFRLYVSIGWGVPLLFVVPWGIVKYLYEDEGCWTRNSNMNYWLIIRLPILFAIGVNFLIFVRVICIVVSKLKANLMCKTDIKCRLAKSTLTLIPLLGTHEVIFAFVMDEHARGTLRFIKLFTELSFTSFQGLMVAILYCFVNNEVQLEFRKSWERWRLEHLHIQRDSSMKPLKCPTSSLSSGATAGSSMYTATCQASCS
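qHTS in 1536-well format: reporter HEK293 cells expressing constitutive GLP-1R activity in DMEM + 10% Nu serum, 24 hr with compounds at 37 deg C, luminescence read after 12 min with detection reagent.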
GLP1R cytotox: cytotoxic in the GLP-1 receptor inverse agonist counter-screen. HEK293 cAMP-luciferase reporter cells, luminescence, 24 h. Potency, µM (titrated, usually from 38.3 µM), for inactives: at the highest dose activity change, negative = inhibition, usual class: inhibitors. hit rate 0.13% among 410,000. AID 624418;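 also: loss of luciferase light is scored as toxicity; % is scaled to controls: 0 for no effect and ±100 for the full control effect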
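Quantitative HTS format, 1536 wells, 200 cells/uL seeded. Compounds: 23 nL, 24 h, 37 °C. Detection: luciferase reagent, luminescence at 12 min RT; decreased signal taken as cytotoxic.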
ClpP mod: qHTS Assay for Activators of ClpP; ATP-dependent Clp protease proteolytic subunit (Bacillus subtilis (strain 168)), P80244; purified B. subtilis ClpP, FRET peptide cleavage, 20 min; Potency, µM (doses to about 57.5 µM), for inactives: top-dose activity change, negative = active; hit rate 1.9% among 340,000; AID 651965, 2013; active = well fitted falling curve with a large enough effect; inconclusive = small, poorly fitted or top-dose-only effect; inactive = no such curve, though single readings can be large or run the other way; also: the source files actives as falling curves though it sought activators and does not explain the sign; nearly all actives have a fitted effect of over 65% in size
Target sequence (P80244 whole entry, looked up): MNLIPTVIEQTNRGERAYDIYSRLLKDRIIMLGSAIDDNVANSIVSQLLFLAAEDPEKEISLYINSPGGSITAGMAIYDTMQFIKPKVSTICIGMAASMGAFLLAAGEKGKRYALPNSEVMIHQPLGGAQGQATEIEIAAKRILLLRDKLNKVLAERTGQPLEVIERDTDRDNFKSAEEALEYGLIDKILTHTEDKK
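ClpP 10 microg/mL final, pH 8 Tris/KCl buffer with BSA, glycerol, Tween-20; compound pinned in; FRET-FV substrate; RT 20 min; Ex320/Em430; ΔFRET vs ADEP 5.8 microM, DMSO, no enzyme.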
GLP-1R agonist: activates the human GLP-1 receptor. P43220. AID 624172. HEK293 GLP-1R CRE-luciferase, luminescence, 4-6 h; cells express a hypersensitive GLP-1R form. hit rate 0.007% among 380,000. Potency, µM (doses to about 45.6 µM), without a hit: at the highest dose activation, actives largely listed as activators; also: % of control where 0% means no effect
* marks the source's active call; other numbers are inactive results; i = inactive; ? = inconclusive; / = no result shown; ! = not confirmed by another sample; [ ] = dose if it differs, or a comment. Shown are actives, neighbours in structure and some others; about 3.2% of the full set was active somewhere. Unless noted, calls follow the shape of the dose curve; as a rule, active = well fitted curve in the direction sought with a large enough effect; inconclusive = small, poorly fitted or top-dose-only effect, or another doubt; inactive = no such curve, though single readings can be large; an effect the other way counts as inactive or inconclusive. Potency is read from the fitted curve at half-maximal effect.

SMILES | GLP-1R inv ag | GLP1R cytotox | ClpP mod | GLP-1R agonist
Cc1cc(OCCCCCNCCO)cc(C)c1Cl | -5% | ? | 2% | -1%
Cc1ccc(CSCCC(=O)NCCC2=CCCCC2)cc1 | ? | -16% | 1% | -2%
CCn1cnc2cc(NCc3cccc(OC)c3O)ccc21 | 5% | 11% | 32µM* | 1%
S=C(Nc1ccc(Cl)cc1)N1CCN(Cc2ccccc2)CC1 | ? | -16% | 1% | -3%
Cc1cc(C)nc(SCc2cc(=O)c(OC(=O)c3ccc(S(=O)(=O)N(C)C)cc3)co2)n1 | -1% | -2% | 2.8µM* | -8%
Cc1ccc(C)c(Oc2cc(F)nc(N)n2)c1 | 0% | 12% | 18µM* | 10%
CCOc1ccc(NC(=O)Cn2c(=O)n(Cc3nc(-c4ccccc4)no3)c(=O)c3cc4c(cc32)OCO4)cc1 | 0% | -1% | 25µM* | /
S=C(Nc1cc(Cl)cc(Cl)c1)NC1CCN(Cc2ccccc2)CC1 | 4µM* | ? | 0% | -2%
COC(=O)C1C(=O)c2c([nH]c(C(=O)OCCOC(C)C)c2C)CC1C (centres undefined) | 32% | -3% | 32µM* | 3%
Cc1ccc2[nH]c3c(N4CCOCC4)ncnc3c2c1 | 11% | -10% | ? | 21%
Cc1ccccc1NC(=O)Nc1ccc(C(F)(F)F)cc1 | 4.5µM* | -14% | / | 6%
CCc1ccc(NC(=O)Cn2c(=O)n(CCCC(=O)NCc3ccccc3OC)c(=O)c3ccccc32)cc1 | -6% | 6% | -3% | 1%
CCOc1ccc(NC(=O)CSc2ncc(S(=O)(=O)c3ccc(F)c(C)c3)c(=O)[nH]2)cc1 | 3% | 0% | 1% | 21%
CN1CCCN(C(=O)/C=C/c2ccc(Cl)cc2Cl)CC1 | 7.9µM* | ? | 0% | -7%
COc1ccc2cc3cc(C(=O)N4CCN(Cc5ccc6c(c5)OCO6)CC4)oc3nc2c1 | 10µM* | -16% | 32µM* | -8%
C[C@H](CO)N1C[C@H](C)[C@@H](CN(C)Cc2ccc(Cl)c(Cl)c2)Oc2c(NS(=O)(=O)c3ccc(F)cc3)cccc2C1=O | 11µM* | ? | 1% | -1%
Cc1ccc(S(=O)(=O)N2CCCCC2)cc1NC(=O)COC(=O)C1(C)CC1(Cl)Cl (centres undefined) | 7.9µM* | -7% | -1% | 10%
CCN(CC)C(=O)Sc1cccc2cccnc12 | -3% | -16% | 28µM* | 0%
COc1ccc(CNC(=O)Cn2c(=O)nc(-c3ccccc3)c3ccccc32)cc1OC | ? | -5% | -13% | /
Cc1nnc(NCc2ccccc2)c2ccccc12 | -13% | 2% | -3% | -5%
CCN(Cc1nc2cc(Cl)ccc2c(=O)[nH]1)C(=O)COc1ccccc1Cc1ccccc1 | ? | ? | -1% | 3%
Cc1ccc(Cn2cc(/C=N/Nc3ccc([N+](=O)[O-])cn3)c3ccccc32)cc1 | 11µM* | ? | / | 8%
CN1CCN(c2ccc(NC(=O)COc3ccc4ccccc4c3)cc2)CC1 | 7.1µM* | -7% | / | 21%
CCN(CC)S(=O)(=O)c1ccc(C(=O)Nc2nc3c(Cl)cc(Cl)cc3s2)cc1 | -11% | -3% | -29% | -5%
CCOC(=O)C(NC(C)=O)(Nc1ccc(F)cc1)C(F)(F)F (centres undefined) | 1% | 71% | 20µM* | -7%
SMILES | GLP-1R inv ag | GLP1R cytotox | ClpP mod | GLP-1R agonist
OCC1(Cc2ccccc2)CCN(Cc2cnc(-c3ccc(Cl)cc3)nc2)CC1 | ? | -7% | / | 19%
Cc1sc2ncnc(N3CCC(C(=O)Nc4ccc(C#N)cc4)CC3)c2c1C | -3% | -3% | -2% | -4%
COC(=O)c1ccc(-c2nc3ccc(C)cc3o2)cc1 | 0% | -24% | 3.5µM* | -4%
COc1ccc(OC)c2nc3c(C(=O)NCCN(C)C)cccc3nc12 | ? | 7.1µM* | -1% | -23%
c1ccc2c3c(cc(N4CCOCC4)c2c1)OC1(N2CCOCC2)CCCCC1O3 (centres undefined) | -28% | ? | 32µM* | 4%
CCOc1ccc(CCNC(=O)CCc2nc(-c3ccc(C)cc3)no2)cc1OCC | 0% | 13% | -15% | 10%
NC(=S)NN=C(c1ccc(F)cc1)C1CC1 | ? | 10µM* | -2% | -5%
Cc1ccc(C(=O)CSc2nc3cc(C(=O)NC4CCCC4)ccc3c(=O)n2CC2CCCO2)c(C)c1 (centres undefined) | 13% | 4% | -1% | /
CNC(=O)c1ccc2nc(-c3cccc(C)c3)c(-c3cccc(C)c3)nc2c1 | / | / | 4% | /
COc1cccc(CN2CCN(Cc3cc(OC)c(OC)c(OC)c3)CC2)c1OC | 16% | -1% | / | 0%
Cc1cccc(-c2nn(-c3ccccc3)cc2CNCCO)c1 | / | / | -29% | /
COc1ccc(CCCNC(=O)C2CCC(=O)N(CC3CCCCC3)C2)cc1 (centres undefined) | -27% | 14% | 2% | -4%
O=c1[nH]cnc2c1C1(CCCC1)Cc1ccccc1-2 | ? | 11% | 13µM* | 0%
CC(C)(C)c1ccc(OCCC(=O)NCCc2ccc(S(N)(=O)=O)cc2)cc1 | ? | -4% | -1% | 4%
CN(C)CCCN(Cc1ccccc1)C(=S)Nc1ccc(F)c(Cl)c1 | 1.8µM* | ? | / | 1%
OCCN1CCN(CC/C=C2/c3ccccc3CSc3ccccc32)CC1 | 8.9µM* | ? | -4% | 4%
COC(=O)C1(Cc2cc(-c3cccc(Br)c3)no2)CCN(C(=O)OC(C)(C)C)CC1 | 10µM* | -13% | 1% | 11%
O=S(=O)(c1ccc(Cl)cc1)N1CCN(C(=S)Nc2ccc(F)c(Cl)c2)CC1 | 8.9µM* | -17% | -1% | -6%
O=c1c2cc3c(cc2nc2sc(Nc4ccc(F)cc4F)nn12)OCO3 | 0% | -8% | 1% | /
COc1cccc(-n2ccnc2SCC(=O)Nc2nccs2)c1 | 5% | 26% | 28µM* | 2%
CC(=O)c1cccc(NC(=O)c2nc(-c3ccc(C)cc3)n3c2CCCCC3)c1 | ? | -1% | -1% | -4%
CCC(=O)N/C(N)=N/c1nc2ccccc2o1 | -13% | -10% | -1% | 7%
COC(=O)C1=C/C=C\CN(C(c2ccccc2)c2ccccc2)/C=C\1C(=O)OC | 10µM* | 0% | 2% | 1%
CN(C)S(=O)(=O)Nc1ccccc1C(N)=O | ? | -7% | 22µM* | 4%
CNC(=S)N1N=C(c2ccc(OC)cc2)CC1c1ccc(Cl)cc1Cl (centres undefined) | ? | 4% | / | 12%
SMILES | GLP-1R inv ag | GLP1R cytotox | ClpP mod | GLP-1R agonist
CC(C)C(=O)Nc1ccc2oc(-c3cc(F)c(F)cc3Cl)nc2c1 | 9% | -2% | -108% | 0%
CCN(CC)CCNc1ccc(C)c2sc3ccc(O)cc3c(=O)c12 | 10µM* | ? | -1% | -27%
Cc1ccc(Cl)cc1-n1c(CCC(=O)O)ccc1-c1cccs1 | -21% | 2% | -7% | /
COC(=O)c1ccccc1-c1ccc(/C=N/NC(N)=O)o1 | 2% | 2% | -1% | 17%
c1coc(CNc2ncnc3c2nc2n3CCCC2)c1 | / | / | -2% | /
Cc1ccccc1-c1nc2c(=O)n(C)c(=O)nc-2n(C)n1 | / | / | -1% | /

Bioassay records from PubChem.
